Over roughly 35,000 sequences, “fluorescence intensity (a.u.)” has its median near 10,000; the highest 2% begin near 52,000. What follows is part of a selection rich in the highest values, with near analogues and random picks from the rest.

The values that follow come from PMC7819943, “Rice protein-binding microarrays: a tool to detect cis-acting elements near promoter regions in rice”.

The target of this assay is T1, OsWOX13 (Oryza sativa, UniProt Q5QMM3 1-267).
T1 sequence: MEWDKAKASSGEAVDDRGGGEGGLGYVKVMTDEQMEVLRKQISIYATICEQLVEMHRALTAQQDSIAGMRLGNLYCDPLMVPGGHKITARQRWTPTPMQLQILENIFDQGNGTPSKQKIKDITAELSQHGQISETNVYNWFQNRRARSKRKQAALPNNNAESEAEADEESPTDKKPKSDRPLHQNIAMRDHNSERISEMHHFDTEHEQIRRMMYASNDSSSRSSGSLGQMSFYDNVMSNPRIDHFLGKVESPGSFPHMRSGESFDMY
As to the kind of experiment: protein-binding microarray (RPBM); PBS, 2% BSA, 51.3 ng/ul salmon testes DNA, 50 uM zinc acetate, 200 nM TF, 25 C, 1 h; high values mean tight binding. As to conditions: protein: recombinant; tags: N-terminal polyhistidine and DsRed monomer fusion (pET32a); label: CyDye5-dUTP incorporated in the synthesized complementary strand; 3' TTTTT single-stranded linker to array surface; dsDNA, one strand shown. A digest of the protocol:
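For the binding signal, per-feature fluorescence intensity was read in arbitrary units on an Axon 4000B scanner. Before scanning, a 2% BSA-blocked custom Agilent array made double-stranded with Cy5-dUTP was washed after 1 h at 25 °C with 200 nM protein and 50 µM zinc acetate. The proteins were Ni–NTA-purified transcription factors with N-terminal polyhistidine and DsRed fusions, expressed in E. coli BL21-CodonPlus.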
For “ATGTGTAAATTGAATTAATGGAGTTGGTTGTGAAATCGTTCGGAGTCACCTAGTGCAG”, the binding signal is 25300 fluorescence intensity (a.u.).
For the sequence “GATTAATCCAATTGACTTTGATGAGGATGTGCCACTATTTCGGAGTCACCTAGTGCAG”, the binding signal is 6820 fluorescence intensity (a.u.).
In the case of “AGTTTTCTGTTCAATGATTTGGTTGAATCAAATTGTTCCTCGGAGTCACCTAGTGCAG”, the binding signal is 4400 fluorescence intensity (a.u.).
“CCTTTTAATTGAAAAGCTCCTTATTGGCTTCCCACCTAAGCGGAGTCACCTAGTGCAG”: the binding signal was 46900 fluorescence intensity (a.u.).
“GACTGGGAGGATGAGGGGTGGGTGGGTGTGGCTGCTTCTGCGGAGTCACCTAGTGCAG”: the binding signal was 4110 fluorescence intensity (a.u.).
“CGATCTAATTGTGAATCCTCTACCCTAGAGGACCTCCTATCGGAGTCACCTAGTGCAG”: the binding signal was 4020 fluorescence intensity (a.u.).
To “AGTTTTAGCCTAAATTGGGTAAATTATATTTTAACCGTAACGGAGTCACCTAGTGCAG” belongs 11600 fluorescence intensity (a.u.).
In the case of “TCAGTAACATTATTGGTTAAATTTTAAATTTTGAATAGGCCGGAGTCACCTAGTGCAG”, the binding signal is 5870 fluorescence intensity (a.u.).
For the sequence “AATTGTTTGATTGAAATTAATGTACTCTTGAATGGATAAACGGAGTCACCTAGTGCAG”, the binding signal is 32600 fluorescence intensity (a.u.).
For the sequence “GCTGACTAATTATGTAACAGGGGTCAAACAAGTAGGTGGACGGAGTCACCTAGTGCAG”, the binding signal is 20400 fluorescence intensity (a.u.).
For “GGTAGAAATAAGGATTGATTGAGATTCACCTACCTTTTCTCGGAGTCACCTAGTGCAG”, the binding signal is 37500 fluorescence intensity (a.u.).
As to “TCCACCGCGACATGTGATTGGAGGTAAGAGCATGTGAACCCGGAGTCACCTAGTGCAG”, the binding signal was 5650 fluorescence intensity (a.u.).
To “GCTCCTGATTTGCCTGATCAGATCAACAGATTAGCATGATCGGAGTCACCTAGTGCAG” belongs 23600 fluorescence intensity (a.u.); to “GAGATTGATTGCATATCAGAAGTAAATGATTTCAACAGATCGGAGTCACCTAGTGCAG”, 54400 fluorescence intensity (a.u.); to “GCAGAAATGATTGCACTTCAATTATTGAGTAAAACAGATTCGGAGTCACCTAGTGCAG”, 30000 fluorescence intensity (a.u.).
“ATTGATTTGAATTCCAAATTTGTAATGATGTTGATCACCTCGGAGTCACCTAGTGCAG”: the binding signal was 39400 fluorescence intensity (a.u.).
With “AAATGTGATTTTGTAATTTCCCCTTTGAATTTTCATCAAACGGAGTCACCTAGTGCAG”, the binding signal is 8970 fluorescence intensity (a.u.).
In the case of “CTTTGTAATTGGAGTCAATCAAATTGAATGATTTCCCTTTCGGAGTCACCTAGTGCAG”, the binding signal was 58900 fluorescence intensity (a.u.).
Take “TACGTGTGTTGATTTCCGTGACATATGCATAAATTTCTTTCGGAGTCACCTAGTGCAG”: the binding signal is 3870 fluorescence intensity (a.u.).
In the case of “ATTAACCAGTATTAATAATTGAGGGACGTTGTATACTGGGCGGAGTCACCTAGTGCAG”, the binding signal was 20500 fluorescence intensity (a.u.).
On to “AAGCTGAAATTTGTTAGAGTAATAGTTGACACCATTACCACGGAGTCACCTAGTGCAG”, for which the binding signal was 3160 fluorescence intensity (a.u.).
On to “GGCAAATTGTCAAGGTTAACCGTAAATCTACAGTGCCAATCGGAGTCACCTAGTGCAG”, for which the binding signal is 15500 fluorescence intensity (a.u.).
As for “GTGACTGATTGACAGTATCAACCATCTAGTGTTAAGATAGCGGAGTCACCTAGTGCAG”, the figure is 52800 fluorescence intensity (a.u.); as for “AAGGATTAGATATGATTCAATCTTTTGGTTCAAAGTTCTTCGGAGTCACCTAGTGCAG”, 6590 fluorescence intensity (a.u.).
For “TCTTTGATTGGTGGCGGTGTTGAATTGAATTGAATTGATCCGGAGTCACCTAGTGCAG”, the binding signal is 46300 fluorescence intensity (a.u.).
Regarding “GCCAAATTGACAGAGTTACCTCGCTATATAAGGCTGCCCACGGAGTCACCTAGTGCAG”, the binding signal was 57600 fluorescence intensity (a.u.).
For the sequence “GAAATTAAACTAATATTTCGGCCCATCAAGGGCTCGCTTGCGGAGTCACCTAGTGCAG”, the binding signal was 8580 fluorescence intensity (a.u.).
For “AGCTAGGTCAATCATGCATGCATGAATATGTGGCCGAGTTCGGAGTCACCTAGTGCAG”, the binding signal was 3270 fluorescence intensity (a.u.).
On to “ACACTAAATTAATGTATGCAATGTCCATTGGTAAATAACTCGGAGTCACCTAGTGCAG”, for which the binding signal was 14900 fluorescence intensity (a.u.).
On to “CGATTGATTGATTCTTGGTGCTCACTATCTCTAAATTGATCGGAGTCACCTAGTGCAG”, for which the binding signal is 59600 fluorescence intensity (a.u.).
For “TCTTCACATGAATGATGAAATTGCTAGTAGCATGTCTTCACGGAGTCACCTAGTGCAG”, the binding signal is 3410 fluorescence intensity (a.u.).
For the sequence “ATCCATGATTAACAGTTGATTACTGTAGCAAATCATGGATCGGAGTCACCTAGTGCAG”, the binding signal was 34400 fluorescence intensity (a.u.).
On to “ACCATCATCAATTGATAGTTCTTGTTTCTCTAGTAGTAAGCGGAGTCACCTAGTGCAG”, for which the binding signal was 9360 fluorescence intensity (a.u.).
For “CAAGAAATGACTTAATTAGAAAACCTCTTTGGAGCACCCACGGAGTCACCTAGTGCAG”, the binding signal is 11000 fluorescence intensity (a.u.).
As for “AAGATTTGTCTCATAAATTAGTCGCAATATGTGTAATTAGCGGAGTCACCTAGTGCAG”, the binding signal was 7560 fluorescence intensity (a.u.).
Take “AAGAAAATTTAAAACAATTGATTACATACTAAATTAATATCGGAGTCACCTAGTGCAG”: the binding signal was 9840 fluorescence intensity (a.u.).
As for “GTATGGATCACCTGATTAATTGGGCCGTCGTTCCATTCCCCGGAGTCACCTAGTGCAG”, the figure is 9310 fluorescence intensity (a.u.).
To “ATGATTTTCATCCGTTAGATTTGATGAATAAAGTATGAAGCGGAGTCACCTAGTGCAG” belongs 11100 fluorescence intensity (a.u.); to “TAGGATTATGTTGGTGATGATGATGACTAGTGTGCCTGAACGGAGTCACCTAGTGCAG”, 4220 fluorescence intensity (a.u.).
As for “CTGGATTGGTGATTGATTATCCGAGCAAGCAAAGACGATGCGGAGTCACCTAGTGCAG”, the figure is 63800 fluorescence intensity (a.u.).
Regarding “AAATTGACAAGATAGATCAATATATAATATATCACTACACCGGAGTCACCTAGTGCAG”, the binding signal was 10200 fluorescence intensity (a.u.).
Take “TTCGATTGATTGATAGTTGATTGTGTGTTTACAATTGAACCGGAGTCACCTAGTGCAG”: the binding signal is 52600 fluorescence intensity (a.u.).
